Experimental findings from PubChem BioAssay AID920 (The Scripps Research Institute Molecular Screening Center, 2007) are described below.

About 700 (0.35%) of roughly 200,000 compounds were called active. This is one part of a sample in which actives are shown more often than they occur. A number with no mark means an inactive call.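 Rule for the calls: active = inhibition above a set limit, the mean inhibition across all tested compounds plus 3 SD (cut at about 34% in these data); inactive = the rest.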

This assay is described as follows: STAT1 signaling inhibitors, primary screen, cell-based, HTS, luciferase reporter (AID 920).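 Note: 0% = IFN-gamma with DMSO and 100% = IFN-gamma with 300 µM nifuroxazide.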 Particulars: NIH 3T3 STAT1-luciferase reporter, IFN-gamma, luminescence; at 5.5 µM; stronger effect = higher value. On the technique in general: In a reporter assay the amount or activity of a reporter protein is the signal.
On to `CCOC(=O)C1(CCOc2ccccc2)CCN(C(=O)c2cncs2)CC1`, for which the inhibition (as a rule, the drop in the measured response relative to a control, in per cent) is -0.02%.

As to `Cc1ccc(CN2C(=O)N/C(=C/c3cc(C)n(-c4ccccn4)c3C)C2=O)cc1`, the inhibition is -13.2%.

For the compound `COc1cccc(-c2nn(-c3ccccc3)cc2/C=C(\C#N)C(=O)NCCCn2ccnc2)c1`, the inhibition is -6.77%.

On to `CCN(/N=C/c1ccccc1)c1cc(=O)n(C)c(=O)[nH]1`, for which the inhibition was 1.47%.

Turning to `COc1ccc(C2CC(c3cccs3)=NN2c2nc(C)c(C(C)=O)s2)cc1OC` (stereo unspecified), the inhibition is 34.5% (active).

Consider `CCN(CC)S(=O)(=O)c1ccc(C)c(NC(=O)COc2ccc(Br)cc2Cl)c1`, for which the inhibition was 0.32%.

For the compound `COc1ccc(N2C(=O)CC(SC(C)C)C2=O)cc1` (stereo unspecified), the inhibition was 2.11%.

Turning to `O=C(NNC(=O)C1CCN(c2ncccn2)CC1)c1ccccc1`, the inhibition is -0.55%.

Take `COc1ccc(CC(=O)Nc2cc(S(=O)(=O)N3CCCCC3)ccc2N2CCN(C)CC2)cc1`: the inhibition was 1.82%.

Take `Cn1c(=O)n(C)c2cc(C(=O)Nc3ccc4c(c3)OCO4)ccc21`: the inhibition is 35.6% (active).

Take `COc1ccc(C2CC(c3cccs3)=NN2C(=O)CSc2nncs2)cc1OC` (stereo unspecified): the inhibition was 17%.

On to `CCOc1ccc2c(c1)C(c1ccc(C)cc1)=NNC(c1ccc(C)cc1)=N2`, for which the inhibition was -36.9%.

For the compound `NC(=O)Nc1ccccc1C(=O)NCCc1ccccc1`, the inhibition was -28.8%.

In the case of `COc1ccc(-c2cn3ccsc3n2)cc1`, the inhibition was -38.6%.

Turning to `Cc1ccc(N/C(N)=N/c2nc(C(F)(F)F)cc(C(F)(F)F)n2)cc1`, the inhibition was -12.9%.

Regarding `CCOC(=O)C(=CNc1cccc(C)n1)C(=O)OCC`, the inhibition is 43.5% (active).

As to `Cc1nc(CN2CCN(C(=O)CCc3nnc(Cc4c[nH]c5ccccc45)o3)CC2)cs1`, the inhibition is 0.65%.

Take `S=C(Nc1ccc2c(c1)OCO2)N1CCCC1`: the inhibition was -9.5%.

As to `COc1cc(C)c(Cl)cc1S(=O)(=O)n1ccnc1`, the inhibition was 7.39%.

With `Cc1nn(C)cc1C(=O)Nc1ccccc1Br`, the inhibition is -7.01%.

Take `Cc1ccc(-c2nc(-c3cccnc3)sc2CC(=O)Nc2ccc(C)c(Cl)c2)cc1`: the inhibition was 13.7%.

In the case of `CCc1ccc2oc(-c3ccc(N)cc3)nc2c1`, the inhibition was 34.5% (active).

`CCCCn1c(O)c(N=NC(=O)Cn2c(C(F)(F)F)nc3ccccc32)c2ccccc21`: the inhibition was -1.73%.

With `COCCn1c(C)cc(C2=NNC(=Nc3ccc(F)cc3)SC2)c1C`, the inhibition is -36.4%.

For `CCOC(=O)CN/C=C(\C#N)c1ccc(F)cc1`, the inhibition is 1.52%.

In the case of `COc1ccc(N2CCN(C(=O)c3ccc4c(Cl)c5c(nc4c3)CCCC5)CC2)cc1`, the inhibition was 1.44%.

As for `Cc1ccc(N(C(=O)Cc2cccs2)C2C=CS(=O)(=O)C2)cc1Cl` (stereo unspecified), the inhibition is 0.68%.

In the case of `C/C(=N/OC(=O)c1cccc(C(F)(F)F)c1)c1cnccn1`, the inhibition was -6.55%.

For the compound `CC(C)/C=N/NC(=O)c1cc(Br)ccc1O`, the inhibition was 11.2%.

With `Cc1ccsc1C(=O)OCC(=O)c1cc(C)n(CC2CCCO2)c1C` (stereo unspecified), the inhibition was 77.5% (active).

As for `CCOc1cc(/C=C(/C#N)c2ccc(Cl)cc2)cc(Cl)c1OCC(=O)O`, the inhibition was 47.4% (active).

For `CC(=O)c1ccc(N2CCN(CC(=O)Nc3ccccc3N3CCOCC3)CC2)cc1`, the inhibition is 15%.

On to `O=c1cnnc(Nc2ccccc2F)[nH]1`, for which the inhibition was -3.73%.

Turning to `CCNC(=O)COc1cc(C)c(Br)c(C)c1`, the inhibition is -0.94%.

Take `CCN(CC)C(=O)CN(c1cccc([N+](=O)[O-])c1)S(=O)(=O)c1ccccc1`: the inhibition was 3.4%.

As for `Cc1ccc2[nH]cc(CCNC(=O)c3ccc([N+](=O)[O-])cc3)c2c1`, the inhibition is -1.14%.

For the compound `Cc1ccc2[nH]c(C)c(CCNC(=O)NC3CCCCC3)c2c1`, the inhibition was 8.57%.

For the compound `CCC(C)Sc1nnc(-c2c[nH]c3ccccc23)n1CCOC` (stereo unspecified), the inhibition is 3.54%.

As to `O=c1oc2ccccc2cc1-c1cn(-c2ccccc2)c(=S)[nH]1`, the inhibition is 76.9% (active).

Regarding `O=C(NCCCO)/C(=C\C=C\c1ccccc1)NC(=O)c1ccccc1Cl`, the inhibition is 3.7%.

On to `CSC(=S)N/N=C/c1c[nH]c2ccccc12`, for which the inhibition is -6.4%.

With `NC(N)=NCCCc1cn(CC(=O)N2CCNCC2)nn1`, the inhibition is 3.04%.

For the compound `O=C(CC1SC(=Nc2ccccc2F)N(CCN2CCOCC2)C1=O)Nc1ccc(F)cc1F` (stereo unspecified), the inhibition was 2.14%.

Regarding `CN(Cc1cccnc1)C(=O)c1cc(COc2ccc3ncccc3c2)on1`, the inhibition is 34.3% (active).

For `CC(=O)N1N=C(c2ccccc2)OC1c1cccnc1` (stereo unspecified), the inhibition was -12.4%.

In the case of `O=C(c1ccc(S(=O)(=O)c2ccccc2)cc1)N1CCCCCC1`, the inhibition was 14.2%.

In the case of `S=C(Nc1ccc(Br)cc1Cl)N1CCC2(CC1)OCCO2`, the inhibition was -18.2%.

Take `CCc1ccc(NC(=O)Nc2ccncc2)cc1`: the inhibition is -10.4%.

With `CN1c2ccccc2-c2nc3ccccc3n2C1c1ccco1` (stereo unspecified), the inhibition is -3.93%.

For the compound `O=C(COC(=O)CCc1ccc(S(=O)(=O)N2CCOCC2)cc1)Nc1cccc(Cl)c1`, the inhibition is -8.09%.

On to `CCCCCC(=O)Nc1ccc2oc(-c3ccncc3)nc2c1`, for which the inhibition was -3.9%.

As for `CCN(CC)C(=O)c1ccc(O)c(OC)c1`, the inhibition was 1.97%.

For `Cc1nn(C)c(C)c1CN(C(=O)CCc1nnc(Cc2c[nH]c3ccccc23)o1)C(C)C`, the inhibition is -1.77%.

Consider `O=C(NC(Nc1nc2ccc([N+](=O)[O-])cc2s1)(C(F)(F)F)C(F)(F)F)c1ccccc1`, for which the inhibition is 60.6% (active).

Take `O=C(O)CCC(=O)Nc1nc2ccc([N+](=O)[O-])cc2s1`: the inhibition was -0.97%.

Take `CC(C)(C)c1ccc(Oc2ccc(N)cc2)cc1`: the inhibition was 64.1% (active).

Consider `O=C(Nc1ccc2c(c1)OCCO2)c1cnccn1`, for which the inhibition was -23.3%.

As to `Cc1ccc(CN(C)CC(=O)Nc2cccc([N+](=O)[O-])c2)o1`, the inhibition was 8.85%.

Regarding `Cc1cc(Cl)ccc1OCCCC(=O)NCc1ccncc1`, the inhibition was -1.56%.

On to `Cc1cc(C)n(CCNC(=O)CC2C(=O)NCCN2Cc2ccc(C)o2)n1` (stereo unspecified), for which the inhibition was 4.76%.

Turning to `NS(=O)(=O)c1ccc(N2C(=O)C3C4CC(C(Br)C4Br)C3C2=O)cc1` (stereo unspecified), the inhibition is 2.56%.
